# Test results from PubChem BioAssay (Tox21).
# Several values for one entry are separate records, joined by “and”; a condition that tells them apart may be missing. Equal entries are not always repeated. Inconclusive results are not listed. Entries that show only a call come without a potency. The source holds several records for some structures; these can differ, active in one and inactive in another. Activity calls are given as the source filed them. Calls follow the shape of the dose curve; as a rule, active = well fitted curve in the direction sought with a large enough effect in the repeat runs; inconclusive = weak or mixed curves; inactive = no such curve, though single readings can be large; an effect the other way counts as inactive or inconclusive.
# Legend:
# [1] = A CellTox Green Cytotoxicity Assay to monitor cytotoxicity in HEK293 cells - 40 hour (AID 1224871); also: nearly all actives have a fitted effect of over 45% in size; also: potency is read from the fitted curve at half-maximal effect
# In short: (§1)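 Read-out: fluorescence of a cell-impermeant cyanine dye staining DNA of dead cells, proportional to cytotoxicity. HEK293, 600 cells/well with reagent, compound (23 nL DMSO) added after 5 h; reads at 0, 8, 16, 24, 32, 40 h.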
# [2] = qHTS RealTime-Glo MT Cell Viability Assay in HEK293 cells - 16 hour (AID 1224872); also: nearly all actives have a fitted effect of over 50% in size; also: potency is read from the fitted curve at half-maximal effect; as to activity change, negative = cytotoxicity: top concentration of the series differs between compounds
# In short: (§2)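 Luminescence generated by NanoLuc from substrate produced by living HEK293 cells served as the viability signal. Each value reflects the reading at its stated time point during continuous 40 h compound exposure at 37 C.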
# [3] = qHTS RealTime-Glo MT Cell Viability Assay in HepG2 cells - 8 hour (AID 1224873); also: nearly all actives have a fitted effect of over 55% in size; also: potency is read from the fitted curve at half-maximal effect
# In short: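 HepG2 cells mixed with RealTime-Glo MT reagents (NanoLuc plus cell-permeant prosubstrate) were seeded at 600 cells/well, incubated 5 h at 37 C/5% CO2, then pinned with compounds in DMSO; nonlytic luminescence tracked viability during 40 h treatment.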
# [4] = qHTS RealTime-Glo MT Cell Viability Assay in HEK293 cells - 40 hour (AID 1224874); conditions: RealTime-Glo luminescence; max response: stronger effect = lower value; also: nearly all actives have a fitted effect of over 50% in size; also: potency is read from the fitted curve at half-maximal effect
# In short: (§3)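 Luminescence readout at each listed time point; HEK293, 600 cells/well, RealTime-Glo MT reagent added with cells; compounds pinned (23 nL in DMSO) after 5 h at 37 C; continuous culture at 37 C.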
# [5] = A CellTox Green Cytotoxicity Assay to monitor cytotoxicity in HEK293 cells - 24 hour (AID 1224875); also: nearly all actives have a fitted effect of over 45% in size; also: potency is read from the fitted curve at half-maximal effect; as to activity change: series mostly up to about 77 µM
# In short: as §1
# [6] = A CellTox Green Cytotoxicity Assay to monitor cytotoxicity in HepG2 cells - 16 hour (AID 1224876); also: nearly all actives have a fitted effect of over 45% in size; also: potency is read from the fitted curve at half-maximal effect
# In short: (§4)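 HepG2, 600 cells/well premixed w/ CellTox Green; 5 h settle, 37 C/5% CO2; pintool cpd add (DMSO); 37 C, 40 h; fluorescence read at 0, 8, 16, 24, 32, 40 h.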
# [7] = qHTS RealTime-Glo MT Cell Viability Assay in HepG2 cells - 32 hour (AID 1224877); also: nearly all actives have a fitted effect of over 55% in size; also: potency is read from the fitted curve at half-maximal effect
# In short: (§5)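 Tox21 10K library screened in qHTS format on HepG2 cells carrying RealTime-Glo reagents. Compounds were added after a 5 h preincubation, and the luminescent signal from continuous culture was measured repeatedly during 40 h treatment.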
# [8] = A CellTox Green Cytotoxicity Assay to monitor cytotoxicity in HepG2 cells - 24 hour (AID 1224878); also: nearly all actives have a fitted effect of over 45% in size; also: potency is read from the fitted curve at half-maximal effect
# In short: as §4
# [9] = A CellTox Green Cytotoxicity Assay to monitor cytotoxicity in HEK293 cells - 32 hour (AID 1224881); also: nearly all actives have a fitted effect of over 40% in size; also: potency is read from the fitted curve at half-maximal effect
# In short: as §1
# [10] = A CellTox Green Cytotoxicity Assay to monitor cytotoxicity in HepG2 cells - 0 hour (AID 1224882); also: nearly all actives have a fitted effect of over 35% in size
# In short: as §4
# [11] = A CellTox Green Cytotoxicity Assay to monitor cytotoxicity in HEK293 cells - 8 hour (AID 1224884); also: nearly all actives have a fitted effect of over 35% in size; also: potency is read from the fitted curve at half-maximal effect
# In short: as §1
# [12] = qHTS RealTime-Glo MT Cell Viability Assay in HepG2 cells - 16 hour (AID 1224885); also: nearly all actives have a fitted effect of over 50% in size; also: potency is read from the fitted curve at half-maximal effect
# In short: as §5
# [13] = qHTS RealTime-Glo MT Cell Viability Assay in HEK293 cells - 24 hour (AID 1224886); also: nearly all actives have a fitted effect of over 50% in size; also: potency is read from the fitted curve at half-maximal effect; as to activity change, negative = cytotoxicity: top concentration of the series differs between compounds
# In short: as §2
# [14] = qHTS RealTime-Glo MT Cell Viability Assay in HEK293 cells - 8 hour (AID 1224887); also: nearly all actives have a fitted effect of over 50% in size; also: potency is read from the fitted curve at half-maximal effect; as to activity change, negative = cytotoxicity: top concentration of the series differs between compounds
# In short: as §3
# [15] = A CellTox Green Cytotoxicity Assay to monitor cytotoxicity in HEK293 cells - 16 hour (AID 1224888); also: nearly all actives have a fitted effect of over 35% in size; also: potency is read from the fitted curve at half-maximal effect
# In short: as §1
# [16] = qHTS RealTime-Glo MT Cell Viability Assay in HepG2 cells - 0 hour (AID 1224889); also: nearly all actives have a fitted effect of over 50% in size; also: potency is read from the fitted curve at half-maximal effect
# In short: as §5
# [17] = A CellTox Green Cytotoxicity Assay to monitor cytotoxicity in HepG2 cells - 8 hour (AID 1224890); also: nearly all actives have a fitted effect of over 45% in size; also: potency is read from the fitted curve at half-maximal effect
# In short: as §4
# [18] = A CellTox Green Cytotoxicity Assay to monitor cytotoxicity in HepG2 cells - 40 hour (AID 1224879); also: nearly all actives have a fitted effect of over 40% in size; also: potency is read from the fitted curve at half-maximal effect
# In short: as §4
# [19] = A CellTox Green Cytotoxicity Assay to monitor cytotoxicity in HepG2 cells - 32 hour (AID 1224883); also: nearly all actives have a fitted effect of over 50% in size; also: potency is read from the fitted curve at half-maximal effect
# In short: as §4
# [20] = qHTS RealTime-Glo MT Cell Viability Assay in HEK293 cells - 0 hour (AID 1224880); also: nearly all actives have a fitted effect of over 45% in size; also: potency is read from the fitted curve at half-maximal effect; as to activity change, negative = cytotoxicity: top concentration of the series differs between compounds
# In short: as §3
smiles,measurement,setting,value
CCC(CN)=C(c1ccccc1)c1ccccc1,Potency,[1],inactive
same,Potency,[2],inactive
same,Potency,[3],inactive
same,max response,[4],-19.1% (inactive)
same,Potency,[5],inactive
same,Potency,[6],inactive
same,Potency,[7],inactive
same,Potency,[8],inactive
same,Potency,[9],inactive
same,Potency,[10],inactive
same,Potency,[11],inactive
same,Potency,[12],inactive
same,Potency,[13],inactive
same,Potency,[14],inactive
same,Potency,[15],inactive
same,Potency,[16],inactive
same,Potency,[17],inactive
CCCCCCCC[N+](CCCCCCCC)(CCCCCCCC)CCCCCCCC,Potency,[1],19.5 µM (active)
same,Potency,[2],7.75 µM (active)
same,Potency,[3],24.5 µM (active)
same,Potency,[4],2.18 µM (active)
same,Potency,[5],15.5 µM (active)
same,Potency,[6],24.5 µM (active)
same,Potency,[7],24.5 µM (active)
same,Potency,[8],19.5 µM (active)
same,Potency,[18],24.5 µM (active)
same,Potency,[9],15.5 µM (active)
same,Potency,[10],inactive
same,Potency,[19],21.8 µM (active)
same,Potency,[11],24.5 µM (active)
same,Potency,[13],6.15 µM (active)
same,Potency,[14],12.3 µM (active)
same,Potency,[15],21.8 µM (active)
same,Potency,[17],34.6 µM (active)
COC(=O)C1=C(C)NC(C)=C(C(=O)OCC(C)C)C1c1ccccc1[N+](=O)[O-] (stereo unspecified),Potency,[1],49 µM (active) and inactive
same,Potency,[2],38.9 µM (active)
same,Potency,[3],43.6 µM (active)
same,Potency,[4],19.5 µM (active) and 23.9 µM (active)
same,Potency,[5],inactive
same,Potency,[6],inactive
same,Potency,[8],inactive
same,Potency,[18],inactive
same,Potency,[20],21.3 µM (active)
same,Potency,[9],49 µM (active) and inactive
same,Potency,[10],inactive
same,Potency,[19],inactive
same,Potency,[11],inactive
same,Potency,[12],43.6 µM (active)
same,Potency,[13],24.5 µM (active)
same,Potency,[14],21.9 µM (active)
same,Potency,[15],inactive
same,Potency,[16],21.9 µM (active)
same,Potency,[17],inactive
Nc1cc(C(F)(F)F)ccc1S,Potency,[1],inactive
same,Potency,[2],inactive
same,Potency,[3],inactive
same,max response,[4],3.21% (inactive)
same,Potency,[5],inactive
same,Potency,[6],inactive
same,Potency,[8],inactive
same,Potency,[18],inactive
same,Potency,[20],inactive
same,Potency,[9],inactive
same,Potency,[10],inactive
same,Potency,[11],inactive
same,Potency,[12],inactive
same,Potency,[13],inactive
same,Potency,[14],inactive
same,Potency,[15],inactive
same,Potency,[16],inactive
same,Potency,[17],inactive
Cc1c(C)c2c(c(C)c1O)CCC(C)(COc1ccc(CC3SC(=O)NC3=O)cc1)O2 (stereo unspecified),Potency,[1],inactive
same,Potency,[2],43.6 µM (active)
same,Potency,[3],inactive
same,Potency,[4],43.6 µM (active)
same,Potency,[5],inactive
same,Potency,[6],inactive
same,Potency,[8],inactive
same,Potency,[18],inactive
same,Potency,[20],inactive
same,Potency,[9],inactive
same,Potency,[10],inactive
same,Potency,[19],inactive
same,Potency,[11],inactive
same,Potency,[12],inactive
same,Potency,[13],43.6 µM (active)
same,Potency,[15],inactive
same,Potency,[16],inactive
same,Potency,[17],inactive
NC(=O)CC[C@@H]1NC(=O)[C@H](Cc2ccccc2)NC(=O)[C@H](Cc2ccc(O)cc2)NC(=O)CCSSC[C@@H](C(=O)N2CCC[C@H]2C(=O)N[C@@H](CCCN=C(N)N)C(=O)NCC(N)=O)NC(=O)[C@H](CC(N)=O)NC1=O,Potency,[1],inactive
same,Potency,[2],inactive
same,Potency,[3],inactive
same,max response,[4],0.946% (inactive)
same,Potency,[5],inactive
same,Potency,[6],inactive
same,Potency,[8],inactive
same,Potency,[18],inactive
same,Potency,[20],inactive
same,Potency,[9],inactive
same,Potency,[10],inactive
same,Potency,[19],inactive
same,Potency,[13],inactive
same,Potency,[14],inactive
same,Potency,[15],inactive
same,Potency,[16],inactive
same,Potency,[17],inactive
C[n+]1cc2c3c(ccc2c2ccc4cc5c(cc4c21)OCO5)OCO3,Potency,[1],0.465 µM (active)
same,Potency,[2],0.585 µM (active)
same,Potency,[3],0.737 µM (active)
same,Potency,[4],0.585 µM (active)
same,Potency,[5],0.737 µM (active)
same,Potency,[6],0.585 µM (active)
same,Potency,[8],0.522 µM (active)
same,Potency,[18],0.657 µM (active)
same,"activity change, negative = cytotoxicity",[20],-2.48% [at 15.8 µM] (inactive)
same,Potency,[9],0.465 µM (active)
same,cytotoxicity,[10],-26.7% [at 15.8 µM] (inactive)
same,Potency,[19],0.585 µM (active)
same,Potency,[12],0.827 µM (active)
same,Potency,[13],0.585 µM (active)
same,Potency,[14],0.465 µM (active)
same,Potency,[15],4.65 µM (active)
same,"activity change, negative = cytotoxicity",[16],-1.39% [at 15.8 µM] (inactive)
same,Potency,[17],0.737 µM (active)
O=C(Nc1cccc(Cl)c1)OCC#CCCl,Potency,[1],43.6 µM (active)
same,Potency,[2],54.9 µM (active)
same,Potency,[3],43.6 µM (active)
same,Potency,[4],49 µM (active)
same,Potency,[5],inactive
same,Potency,[6],inactive
same,Potency,[7],43.6 µM (active)
same,Potency,[10],inactive
same,Potency,[11],inactive
same,Potency,[12],43.6 µM (active)
same,Potency,[14],43.6 µM (active)
same,Potency,[15],inactive
same,Potency,[16],inactive
same,Potency,[17],inactive
OCCN1CCN(CC/C=C2/c3ccccc3Sc3ccc(C(F)(F)F)cc32)CC1,Potency,[1],26.8 µM (active)
same,Potency,[2],19 µM (active)
same,Potency,[3],23.9 µM (active)
same,Potency,[4],19 µM (active)
same,Potency,[5],26.8 µM (active)
same,Potency,[6],23.9 µM (active)
same,Potency,[7],15.1 µM (active)
same,Potency,[8],16.9 µM (active)
same,Potency,[18],13.4 µM (active)
same,Potency,[9],26.8 µM (active)
same,Potency,[10],inactive
same,Potency,[19],15.1 µM (active)
same,Potency,[11],23.9 µM (active)
same,Potency,[13],19 µM (active)
same,Potency,[14],21.3 µM (active)
same,Potency,[15],26.8 µM (active)
same,Potency,[17],23.9 µM (active)
CC(C)c1ccc2c(c1)CC[C@H]1[C@](C)(CN)CCC[C@]21C,Potency,[1],19.5 µM (active)
same,Potency,[2],13.8 µM (active)
same,Potency,[3],34.7 µM (active)
same,Potency,[4],11 µM (active)
same,Potency,[5],19.5 µM (active)
same,Potency,[6],19.5 µM (active)
same,Potency,[7],11 µM (active)
same,Potency,[8],13.8 µM (active)
same,Potency,[18],11 µM (active)
same,Potency,[9],19.5 µM (active)
same,Potency,[10],inactive
same,Potency,[19],12.3 µM (active)
same,Potency,[11],38.9 µM (active)
same,Potency,[12],17.4 µM (active)
same,Potency,[13],12.3 µM (active)
same,Potency,[14],21.9 µM (active)
same,Potency,[15],24.5 µM (active)
same,Potency,[17],43.6 µM (active)
CCCCN(CCCC)C(=O)N(CCCC)CCCC,Potency,[1],inactive
same,Potency,[2],inactive
same,Potency,[3],inactive
same,max response,[4],-2.17% (inactive)
same,Potency,[5],inactive
same,Potency,[6],inactive
same,Potency,[8],inactive
same,Potency,[18],inactive
same,Potency,[9],inactive
same,Potency,[10],inactive
same,Potency,[19],inactive
same,Potency,[11],inactive
same,Potency,[12],inactive
same,Potency,[13],inactive
same,Potency,[14],inactive
same,Potency,[15],inactive
same,Potency,[16],inactive
same,Potency,[17],inactive
